Sampled rows, rich in hits. Any-hit rate of the full collection: about 19%.
DT40 TDP1 CPT: qHTS for Inhibitors of human tyrosyl-DNA phosphodiesterase 1 (TDP1): qHTS in cells in presence of CPT; AID 686979, 2013; 420,000 tested, 12% active; Potency, µM (titrated, usually from 46.2 µM), actives largely listed as inhibitors; chicken DT40 Tdp1-/-;hTDP1 cells + 20 nM CPT, ATP luminescence, 48 h; note: nearly all actives have a fitted effect of over 55% in size
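Cell growth measured by CellTiter-Glo luminescence after a minimum 48 h, 37 C compound exposure with 20 nM CPT in Tdp1-knockout DT40 cells stably expressing hTDP1, seeded 400/well; qHTS titration format.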
HT1080 IDH1KD tx: qHTS for induction of synthetic lethality in tumor cells producing 2HG: qHTS for the HT-1080-IDH1KD cell line; HT-1080 IDH1 knockdown viability, ATP luminescence, 48 h; 360,000 tested, 2% active; Potency, µM (titrated, usually from 46.1 µM), hits mostly cytotoxic
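HT-1080-IDH1KD cells (IDH1 knocked down), 750/well in RPMI with 5% FBS, treated with compound 48 h at 37 degrees C. Viability by CellTiter-Glo luminescence, normalised to DMSO and no-cell wells; concentration-response curves classed.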
HT1080NT lethal: qHTS for induction of synthetic lethality in tumor cells producing 2HG: qHTS for the HT-1080-NT fibrosarcoma cell line | HT-1080-NT fibrosarcoma viability, CellTiter-Glo ATP luminescence, 48 h | Potency, µM (highest dose often 46.1 µM), actives largely listed as cytotoxic | 360,000 tested, 1.6% active | AID 686970, 2013;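 note: NT is the 2HG producing partner of a matched IDH1 knockdown line; nearly all actives have a fitted effect of over 55% in size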
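HT-1080-NT; 750 cells/well; 5% FBS RPMI; 48 h compound, 37 degrees C; CellTiter-Glo luminescence; curve fitting and curve-class assignment.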
IL1B secr inh: qHTS for Inhibitors of Inflammasome Signaling: IL-1-beta AlphaLISA Primary Screen; AID 743279, 2014; activity change, % at 57.5 µM; THP-1 LPS/ATP IL-1B secretion, AlphaLISA, 16 h; hits give low values; 360,000 tested, 4.7% active; in the data active = activity change below about -50%; inconclusive = mostly about -30% to -49%
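THP-1 cells pretreated 1 hr with compounds (up to 57.5 uM final), then stimulated with LPS (250 ng/mL final) plus ATP (1.25 mM final); secreted IL-1B measured by AlphaLISA after 16 hr, decreased signal indicating inhibition.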
DT40 TDP1 no CPT: qHTS for Inhibitors of human tyrosyl-DNA phosphodiesterase 1 (TDP1): qHTS in cells in absence of CPT; Potency, µM (highest dose often 46.2 µM), hits mostly inhibitors; AID 686978, 2013; DT40 Tdp1-/- hTDP1 cells, no CPT, ATP luminescence, 48 h; 420,000 tested, 15% active; note: nearly all actives have a fitted effect of over 55% in size
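Stably hTDP1-transfected Tdp1-null chicken DT40 cells were treated with library compounds minus camptothecin and grown for at least 48 hr at 37 °C, after which cellular ATP was quantified by luminescence.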
A number is an active result; - = inactive; ? = inconclusive; . = not tested or not shown. Unless noted, calls come from the whole dose curve; as a rule, active = well fitted curve in the direction sought with a large enough effect; inconclusive = small, poorly fitted or top-dose-only effect, or another doubt; inactive = no such curve, though single readings can be large; an effect the other way counts as inactive or inconclusive.

SMILES	DT40 TDP1 CPT	HT1080 IDH1KD tx	HT1080NT lethal	IL1B secr inh	DT40 TDP1 no CPT
O=C(NCc1ccco1)N1c2ccccc2Sc2ccccc21	?	-	-	-	?
Cc1nn(Cc2ccccc2Cl)c(C)c1NC(=O)/C=C/c1cnn(C)c1	-	-	-	-	?
O=C(C1CCN(c2ncnc3c2nc2n3CCCCC2)CC1)N1CCN(c2ccccc2F)CC1	?	-	?	-	21µM
O=C([C@@H]1C[C@@H](Sc2nc3ccccc3[nH]2)CN1Cc1c(F)cccc1F)N1CCOCC1	-	.	.	.	-
CCOC(=O)N1CCN(C(=O)CSc2nc3c([nH]c4ccccc43)c(=O)n2CC)CC1	?	-	-	-	15µM
CCOc1ccc(N=Cc2c(O)c3ccccc3oc2=O)cc1	-	-	-	-	-
CCOC(=O)C1=C(c2ccccc2)NC(=O)NC1c1ccc(OC)c(OC)c1 (centres undefined)	?	-	-	-	-
Cc1sc2nc(-c3ccccn3)[nH]c(=O)c2c1-c1ccccc1	9.2µM	?	?	-	10.3µM
S=C(c1ccc(-c2cc(Cl)ccc2Cl)o1)N1CCOCC1	-	-	-	-	-
O=C(Nc1ccccc1N1CCCC1)C1CCN(C(=O)c2ccc(F)cc2)CC1	-	-	-	-	-
CCOc1cc(/C=C2\C(=O)N(Cc3ccc(C)cc3)C(C)=C2C(=O)OC)ccc1O	?	?	?	-	?
O=c1c(O)c(-c2ccccc2)oc2cc(O)cc(O)c12	?	-	-	-	30µM
Clc1ccccc1Cn1c(/C=C/c2ccco2)nc2ccccc21	?	23µM	?	?	?
Cc1nc(CS(=O)(=O)c2ccccc2)cc(N2CCOCC2)n1	9.2µM	-	-	-	9.2µM
C/C(=N\NC(=O)c1cc(-c2ccc(C)s2)[nH]n1)c1ccco1	?	-	-	-	18.4µM
CC(=O)Nc1ccc(S(=O)(=O)N2CCN(S(=O)(=O)c3ccccc3)CC2)cc1	-	-	-	-	-
COc1ccc(-c2cc(OC(=O)c3cccc(Cl)c3)c3c(C)oc(C)c3c(=O)c2)cc1	26µM	.	.	.	?
Cc1ccc(C(=O)Oc2ccc(Cl)c3cccnc23)cc1[N+](=O)[O-]	?	-	-	-	20.6µM
O=C(CCN1C(=O)/C(=C/c2ccccc2Cl)SC1=S)NN1CCOCC1	?	-	-	-	?
COc1ccc2nc(NC(=O)c3cccc(-c4cc5ccccc5oc4=O)c3)sc2c1	16µM	18µM	15µM	-	16µM
COc1cccc(C2/C(=C(\O)c3ccc4c(c3)OCCO4)C(=O)C(=O)N2Cc2cccnc2)c1 (centres undefined)	-	-	-	-	-
COc1ccc(OC)c(S(=O)(=O)N2CCCC(N3CCN(c4ccccc4)CC3)C2)c1 (centres undefined)	?	-	-	-	25.9µM
O=C(/C=C/c1c(Cl)cccc1Cl)Nc1ccncc1	?	-	-	-60	21µM
COc1ccc(-c2cc(NC=O)c3ncc(-c4ccc(C(C)=O)cc4)n3c2)cn1	5.2µM	?	?	-	7.3µM
Cc1ccc(C(C)C)c(OCC(=O)c2c(O)c3ccccc3oc2=O)c1	?	-	-	-	23.1µM
CN(C(=O)COC(=O)c1ccc(=O)n(Cc2ccccc2)n1)C1CCCCC1	-	-	-	-	-
O=C(c1ccc(Cn2c(=S)[nH]c3ccc(N4CCOCC4)cc3c2=O)cc1)N1CCC(N2CCCCC2)CC1	?	-	-	-	?

Bioassay records as filed in PubChem BioAssay.
